Bioassay records from PubChem.
WRN inhibitor: blocks human WRN helicase. Potency, µM (titrated, usually from 114 µM), inactives show top-dose activity change, negative = inhibition, most hits filed as inhibitors. 360,000 compounds, 0.46% hits. WRN helicase unwinding, fluorescent forked duplex, kinetic. Q14191; further: potency means the concentration at half of the fitted maximal effect; on the % scale 0 is the no-effect control and ±100 the full control effect; nearly all actives have a fitted effect of over 55% in size
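WRN at 20 nM final preincubated with compound 15 min at room temperature; reaction started with 100 nM fluorophore/quencher forked duplex oligonucleotide and 2 mM ATP final. Unwinding followed kinetically by red fluorescence (ex 525, em 598 nm).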
FEN1 inh: inhibitors of human flap endonuclease 1; P39748; Potency, µM (doses to about 114 µM), without a hit: at the top dose activity change, negative = inhibition, most hits filed as inhibitors; 390,000 compounds, 0.35% hits; Recombinant FEN1 flap cleavage, fluorescence, 15 min; further: potency means the concentration at half of the fitted maximal effect; on the % scale 0 is the no-effect control and ±100 the full control effect; nearly all actives have a fitted effect of over 65% in size
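Enzyme 10 nM, 15 min RT preincubation with compound; start with substrate 50 nM final; reads at 0 and 15 min; qHTS titration, four-parameter Hill fit.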
POLI inh: DNA polymerase iota (human) inhibition. Q9UNA4. Pol iota fluorescent replication assay, 10 min. Potency, µM (doses to about 115 µM), for the others: top-dose activity, negative = inhibition, actives largely listed as inhibitors. 390,000 compounds, 1% hits; further: potency means the concentration at half of the fitted maximal effect
Target sequence (Q9UNA4 whole entry, looked up): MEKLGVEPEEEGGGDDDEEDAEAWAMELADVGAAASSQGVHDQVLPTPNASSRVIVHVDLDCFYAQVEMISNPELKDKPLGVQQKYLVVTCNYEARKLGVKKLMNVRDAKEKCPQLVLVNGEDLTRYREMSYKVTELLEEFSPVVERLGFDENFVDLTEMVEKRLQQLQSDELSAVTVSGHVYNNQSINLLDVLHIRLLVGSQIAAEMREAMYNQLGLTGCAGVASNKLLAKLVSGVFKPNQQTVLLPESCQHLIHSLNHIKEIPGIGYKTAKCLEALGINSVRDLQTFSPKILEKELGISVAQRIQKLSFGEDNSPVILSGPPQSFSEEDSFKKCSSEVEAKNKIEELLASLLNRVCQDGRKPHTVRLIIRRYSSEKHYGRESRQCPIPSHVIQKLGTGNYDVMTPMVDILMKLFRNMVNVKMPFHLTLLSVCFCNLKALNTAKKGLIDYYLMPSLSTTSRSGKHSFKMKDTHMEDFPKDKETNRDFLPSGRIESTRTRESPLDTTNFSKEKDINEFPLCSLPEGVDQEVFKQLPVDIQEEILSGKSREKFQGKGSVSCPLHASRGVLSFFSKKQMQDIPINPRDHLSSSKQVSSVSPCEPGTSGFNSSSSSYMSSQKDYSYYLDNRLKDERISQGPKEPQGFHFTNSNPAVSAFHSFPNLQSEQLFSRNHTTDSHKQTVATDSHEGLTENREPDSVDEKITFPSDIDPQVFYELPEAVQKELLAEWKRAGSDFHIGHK
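Fluorescent replication assay read twice, at 0 min and 10 min after adding 50 nM (final) substrate. Enzyme (10 nM) and compounds were first incubated 15 min at room temperature; enzyme-free buffer wells were negative controls.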
Pol eta inh-1: DNA polymerase eta (human) inhibition; Q9Y253; recombinant Pol eta, fluorescent DNA replication assay; Potency, µM (doses to about 114 µM), for the others: top-dose activity change, negative = inhibition, actives largely listed as inhibitors; 390,000 compounds, 1.2% hits; further: potency means the concentration at half of the fitted maximal effect; on the % scale 0 is the no-effect control and ±100 the full control effect
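Pol eta (10 nM) was preincubated with compounds for 15 min at room temperature, after which fluorescent replication substrate (50 nM final) was added to start the reaction. Fluorescence was read kinetically at 0 and 10 min.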
Pol beta inh-1: blocks human DNA polymerase beta activity. P06746. Pol beta primer extension/strand displacement, fluorescence kinetic. Potency, µM (doses to about 114 µM), without a hit: top-dose activity change, negative = inhibition, most hits filed as inhibitors. 340,000 compounds, 1.3% hits. AID 485314; further: potency means the concentration at half of the fitted maximal effect; on the % scale 0 is the no-effect control and ±100 the full control effect
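Values derive from four-parameter Hill fits of normalized kinetic data: reads at 0 and 10 min following addition of 50 nM substrate to 10 nM Pol beta preincubated 15 min with compound.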
Pol kappa inh-1: DNA polymerase kappa (human) inhibition; Potency, µM (highest dose often 107 µM), for the others: top-dose activity, negative = inhibition, hits mostly inhibitors; Q9UBT6; 400,000 compounds, 0.53% hits; AID 588579; purified Pol kappa, fluorescent DNA synthesis assay, 10 min; further: potency means the concentration at half of the fitted maximal effect; on the % scale 0 is the no-effect control and ±100 the full control effect
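Activity was followed as the change in fluorescence between reads at 0 and 10 min after starting the reaction with 50 nM substrate. Beforehand, 10 nM polymerase had been preincubated with compound for 15 min at room temperature.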
Pol beta inh-2: Human Pol beta inhibitor hit validation. Pol beta primer extension/strand displacement, fluorescence kinetic. Potency, µM, hits mostly inhibitors. AID 540280. shares compounds with Pol beta inh-1. 250 compounds, 87% hits; calls by dose curve; further: potency means the concentration at half of the fitted maximal effect
Klenow counter: inhibits Klenow fragment polymerase in counter-screen; shares compounds with Pol beta inh-1; Klenow exo- polymerase counter-screen, fluorescent DNA substrate; activity change, negative = inhibition, % at 57.1 µM; 250 tested, under 10 active; AID 540300
HIV RT counter: HIV-1 RT inhibition, pol beta selectivity check; shares compounds with Pol beta inh-1; HIV-1 RT polymerase activity, counter-screen; activity % (negative = inhibition, positive = activation), % at 57.1 µM; 250 tested, under 10 active; AID 540301
POLB valid: validation of human DNA polymerase beta inhibitors. radiolabeled primer extension gel assay, phosphorimager. shares compounds with Pol beta inh-1. AID 540325. 110 compounds, 91% hits. inhibition, % at 10 µM;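 active means inhibition at 10 µM of 30% or more; inconclusive means no clear call, values can overlap the other calls; inactive means inhibition at 10 µM under 30%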
PGK validate: validation of Trypanosoma brucei phosphoglycerate kinase inhibitors; shares compounds with Pol kappa inh-1; TbPGK coupled GAPDH assay, Kinase-Glo luminescence; Potency, µM (top dose mostly 57.5 µM), for the others: at the highest dose activity change, negative = inhibition, most hits filed as inhibitors; 500 compounds, 79% hits; AID 686980; further: potency means the concentration at half of the fitted maximal effect; on the % scale 0 is the no-effect control and ±100 the full control effect; nearly all actives have a fitted effect of over 65% in size
Pol iota confirm: Inhibitors of human DNA polymerase iota, confirmation. Potency, µM, most hits filed as inhibitors. Pol iota primer extension, TAMRA/BHQ fluorescence. AID 720496. shares compounds with Pol kappa inh-1. 1,500 compounds, 77% hits; further: potency means the concentration at half of the fitted maximal effect
Pol kappa inh-2: Pol kappa (human) inhibition, cherry-pick confirmation; shares compounds with Pol eta inh-1; purified Pol-kappa, fluorescent strand-displacement substrate; Potency, µM, actives largely listed as inhibitors; 920 compounds, 76% hits; AID 720501; further: potency means the concentration at half of the fitted maximal effect
Pol eta inh-2: confirmation of human DNA polymerase eta inhibitors | 2,600 compounds, 64% hits | AID 720502 | Potency, µM, usual class: inhibitors | Pol eta primer extension, TAMRA/BHQ fluorescence, 10 min | shares compounds with Pol eta inh-1; further: potency means the concentration at half of the fitted maximal effect
* marks the source's active call; other numbers are inactive results; ? = inconclusive; nt = no result given; [ ] = dose if it differs, or a comment. Sampled rows, rich in hits. Any-hit rate of the full collection: about 2.4%. Unless noted, the call rests on the fitted dose curve; in most records, active means well fitted curve in the direction sought with a large enough effect; inconclusive means small, poorly fitted or top-dose-only effect, or another doubt; inactive means no such curve, though single readings can be large; an effect the other way counts as inactive or inconclusive.

SMILES | WRN inhibitor | FEN1 inh | POLI inh | Pol eta inh-1 | Pol beta inh-1 | Pol kappa inh-1 | Pol beta inh-2 | Klenow counter | HIV RT counter | Pol eta inh-2 | others
CCc1ccc(C2/C=C\CNC(c3ccccc3)C(=O)N2Cc2ccc(C)cc2)cc1 (stereo unspecified) | nt | -23% | 5% | nt | nt | 2% | nt | nt | nt | nt
C(=C\c1ccnc2ccccc12)/c1ccccc1 | nt | -7% | -3% | nt | nt | -17% | nt | nt | nt | nt
CCCc1cc(=O)oc2cc(C)c(CN3CCCC3)c(O)c12 | 40µM* | 50µM* | 5µM* | 22µM* | 6.3µM* | 20µM* | 25* | -25 | 23 | 67* | POLB valid=5
CCC(C)[C@H]1CNCCN1CCc1cccc2ccccc12 (stereo partly specified) | -5% | -2% | ? | 8% | nt | -29% | nt | nt | nt | nt | PGK validate=?
O=[N+]([O-])c1ccc(/C=C2\C=C(C(O)c3ccc([N+](=O)[O-])cc3)c3ccccc32)cc1 (stereo unspecified) | nt | 1% | 5% | nt | nt | -19% | nt | nt | nt | nt
O=[N+]([O-])c1ccc(N/N=C/C=C/c2ccco2)cc1 | 2% | -1% | -20% | -15% | nt | 8% | nt | nt | nt | nt
Cc1ccc(C(CCN(Cc2ccccc2)C(=O)c2ccco2)c2ccco2)cc1 (stereo unspecified) | ? | -4% | 20µM* | 18µM* | 10µM* | 50µM* | 16* | -8 | -9 | 85*
O=c1c2c3c(sc2[nH]c(=S)n1Cc1ccco1)CCC3 | ? | ? | 18µM* | 20µM* | 8.9µM* | ? | 16* | -12 | -3 | 43* | Pol iota confirm=42*
O=C1C(c2ccc(C(F)(F)F)cc2)=C(Nc2ccc(Cl)cc2)c2ccccc21 | nt | -6% | 6% | -6% | 14% | 1% | nt | nt | nt | nt
Cc1ccc(S(=O)(=O)Cc2ccc(C(=O)N3CCc4ccccc4C3)o2)cc1 | ? | -27% | ? | 20µM* | 16µM* | 56µM* | 35* | -10 | 3 | 48* | Pol iota confirm=42*
O=C(COC(=O)c1ccc(S(=O)(=O)NCc2ccco2)cc1)Nc1ccc(Cl)cn1 | -27%[57.1 µM] | -7% | 22µM* | 20µM* | 16µM* | 79µM* | 22* | -16 | 4 | 76* | POLB valid=100*
c1coc(-c2nnc3sc(Cc4cccs4)nn23)c1 | 45µM* | 56µM* | 7.9µM* | 28µM* | 13µM* | 20µM* | 22* | -10 | 38 | ? | POLB valid=36*;Pol iota confirm=?
Cc1ccc(NC(=O)c2c3c(nc4ccccc24)CCC3)cc1S(=O)(=O)N(C)C | -3%[11.6 µM] | -6% | 22µM* | ? | 10µM* | 79µM* | 35* | -16 | 45 | ? | POLB valid=89*
CCCN(CC(=O)Nc1ccccc1C)C(=O)Cc1c[nH]c2ccccc12 | 3% | 7% | 4% | -8% | nt | 2% | nt | nt | nt | nt
O=c1oc2cc(O)ccc2c2ccccc12 | -4% | -23% | 6% | ? | 0% | -21% | nt | nt | nt | nt
CCC(C(=O)O)C1OC(C(C)C(O)C(C)C(=O)C(CC)C2OC3(C=CC(O)C4(CCC(C)(C5CCC(O)(CC)C(C)O5)O4)O3)C(C)CC2C)C(C)CC1C (stereo unspecified) | nt | nt | nt | nt | nt | -2%[19.4 µM] | nt | nt | nt | nt
O=C(Cn1cnc2scc(-c3cccc([N+](=O)[O-])c3)c2c1=O)NCc1ccco1 | ? | -31% | 20µM* | 20µM* | 10µM* | 79µM* | 16* | -12 | ? | 60* | Pol iota confirm=47*;Pol kappa inh-2=47*
Cc1ccc(CNC(=O)c2ccc(-n3cccc3)cc2)cc1 | 40µM* | ? | 14µM* | 13µM* | 6.3µM* | 22µM* | 8.9* | -27 | 21 | 30* | Pol iota confirm=19*;Pol kappa inh-2=19*
Cc1nc(C)c(C(=O)Nc2ncc([N+](=O)[O-])s2)o1 | ? | -35% | 18µM* | 8.9µM* | 16µM* | ? | 35* | -5 | -15 | ? | POLB valid=100*;Pol kappa inh-2=30*
O=C(Nc1ccc(N2CCN(c3ccc(O)cc3)CC2)cc1)Oc1ccccc1 | -4% | -1% | 5% | -6% | 28% | -8% | nt | nt | nt | nt
Cc1nc2cc(-c3ccsc3-n3c(C)ccc3C)[nH]n2c(=O)c1Cl | ? | ? | ? | 25µM* | 10µM* | ? | 28* | -4 | -6 | 30* | POLB valid=74*;Pol kappa inh-2=30*
COc1cc(/C=C(\C#N)c2nc3ccc(C)cc3[nH]2)ccc1OCc1ccc(C)cc1 | nt | ? | ? | ? | ? | ? | nt | nt | nt | nt | Pol kappa inh-2=?
Nc1c(Br)cc(C=O)cc1Br | nt | -4% | 37% | nt | nt | 3% | nt | nt | nt | nt
COc1cc(-c2cc(=O)c3c(O)cc(O)cc3o2)ccc1O | -4% | ? | 12% | -27% | ? | -7%[60.1 µM] | nt | nt | nt | nt
